Source: PubChem BioAssay

experiment: basal RPMI8226 mitochondrial membrane potential changes, profiling panel, cell-based, JC-1 fluorescence, 24 h, 100 nL compound (AID 1169); details: RPMI8226 myeloma, JC-1 mitochondrial potential fluorescence, higher = more signal; further: test concentration not given here

SMILES | z-score
COc1cc(CO)cc(I)c1O[C@H]1C=C(C(=O)NCCO)C[C@@H](N(CCN2CCOCC2)C(=O)C2CCCO2)[C@@H]1O (some centres not stated) | 0.385
O=C1C2C=CC(C(O)C(c3ccccc3)c3ccccc3)N(Nc3ccccc3F)C2C(=O)N1c1ccccc1 (configuration not stated) | 0.284
COC(=O)C[C@H]1O[C@]2(C(=O)N(C)c3ccccc32)[C@@H](C)[C@@H]1[Si](C)(C)c1ccccc1 | -0.0109
CC(C)(C)OC(=O)CC[C@]1(C(=O)N2CCOCC2)COC(c2ccc(OCCCO)cc2)=N1 | -0.44
C=C(CC1([C@@H](NP(=O)(c2ccccc2)c2ccccc2)[C@H]2C[C@@H]2CCCC)CC1)c1cccc(OC)c1 | -0.799
COc1ccc(C(=O)Nc2cccc(CN3C(=O)[C@]4(O[C@H](CC(=O)N(CCO)Cc5ccccc5)[C@@H]([Si](C)(C)c5ccc(OC)cc5)[C@@H]4C)c4ccccc43)c2)cc1 | -0.877
CC[C@@H](O[Si](C#C[Si](C(C)C)(C(C)C)C(C)C)(C(C)C)C(C)C)c1cn([C@H](CO)Cc2ccccc2)nn1 | -0.0761
